About 25,000 (6.9%) of roughly 360,000 compounds were called active. Roughly 9% stayed inconclusive and do not appear here. The entries come from a sample that favours actives as a whole. Unmarked numbers belong to inactive results. Calls come from the whole dose curve; as a rule, active = well fitted inhibition curve with a large enough effect; inconclusive = small, poorly fitted or top-dose-only effect; inactive = flat fitted curve, though single readings scatter.

The values below come from PubChem BioAssay AID588342 (National Center for Advancing Translational Sciences (NCATS), 2011).

For this experiment, the target named is Luciferin 4-monooxygenase (Photinus pyralis) (UniProt P08659). Put plainly: qHTS profiling assay for firefly luciferase inhibitor/activator using purifed enzyme and Km concentrations of substrates (counterscreen for miR-21 project).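 For activity change, negative = inhibition: plate controls were vehicle for no effect and reference inhibitor for full effect.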 Note: nearly all actives have a fitted effect of over 55% in size. Particulars: purified FLuc, luminescence inhibition; series mostly up to 57.5 µM; activity change, negative = inhibition: at the top concentration. An excerpt: MLPCN Grant: 1 R21 NS059478-01 (miR-21 grant) Assay Provider: NCGC NCGC Assay Overview: Firefly (Photinus pyralis) luciferase is one of the most commonly used transcriptional reporters for a number of reasons. It is considered one of the more dynamically responsive reporters -that is, responsive to changes in reporter transcription - as it requires no post-translational modifications and is enzymatically active directly after protein synthesis (Wood, 1998). Additionally, the half-life of the luciferase protein is short relative to other reporter-gene products (Wood, 1995). Whereas reporters with long half-lives potentially allow for increased signal due to accumulation of reporter-gene product, once accumulated in the cell, dynamic changes in reporter-gene expression may be difficult to detect(Fan and Wood, 2007; Almond et al., 2004). It has been shown that wild-type P. pyralis luciferase has a half-life of approximately […] hours in mammalian cells (Thompson et al., 1991). Firefly luciferase reporter-gene assays are also generally considered one of the most sensitive assay types (Wood, 1995; Wood, 1998). Although light produced in a bioluminescence reaction is of lower intensity than that produced during fluorescence emission, this is offset by little to no background light inherent to luminescent assays. Thus the luciferase reporter can be expressed at much lower levels than fluorescent proteins while still providing robust signal. # However, it was initially observed, in 1991, by Thompson et al., that compounds that resemble the substrates of firefly luciferase (FLuc) can act as competitive inhibitors of the enzyme, and that these compounds, upon interaction with luciferase in the cell, can actually stabilize the protein and increase its half-life. Accumulated intracellular FLuc protein can be measured as an increase in luminescence signal, upon addition of detection reagents (which contain high concentrations of FLuc substrates) commonly used in high-throughput screening. In cell-based reporter gene assays that use FLuc as the reporter gene to quantitate the potential influence of a given compound against the target biology, this apparent increase in luminescence can mistakenly be interpreted as identification of a compound that is active against the target of interest. This is the case for the miR-21 FLuc reporter gene assay used to identify inhibitors of the miR-21 pathway (PubChem AID 2289) - compounds of interest will inhibit miR-21 biogenesis/expression or activity, and are identified by causing an increase in luminescence, due to increased FLuc translation. However, FLuc inhibitory compounds that stabilize the FLuc protein will give an identical read-out, making it difficult to distinguish compounds that are active against the target from those active against FLuc. Previous profiling work to determine the prevalence of compounds that affect FLuc enzymatic activity (PubChem AID 411) identified that ~3% of the MLSMR library (then at ~72K) inhibited FLuc. […] Since the MLSMR had grown to ~350K compounds, and since it was expected that a significant percentage of compounds found active in the miR-21 FLuc assay would be FLuc inhibitors, the library was screened for activity against FLuc using a biochemical assay of purified FLuc and KM concentrations of FLuc substrates (D-luciferin and ATP).
Chain of Luciferin 4-monooxygenase (Photinus pyralis) (P08659 whole entry, looked up): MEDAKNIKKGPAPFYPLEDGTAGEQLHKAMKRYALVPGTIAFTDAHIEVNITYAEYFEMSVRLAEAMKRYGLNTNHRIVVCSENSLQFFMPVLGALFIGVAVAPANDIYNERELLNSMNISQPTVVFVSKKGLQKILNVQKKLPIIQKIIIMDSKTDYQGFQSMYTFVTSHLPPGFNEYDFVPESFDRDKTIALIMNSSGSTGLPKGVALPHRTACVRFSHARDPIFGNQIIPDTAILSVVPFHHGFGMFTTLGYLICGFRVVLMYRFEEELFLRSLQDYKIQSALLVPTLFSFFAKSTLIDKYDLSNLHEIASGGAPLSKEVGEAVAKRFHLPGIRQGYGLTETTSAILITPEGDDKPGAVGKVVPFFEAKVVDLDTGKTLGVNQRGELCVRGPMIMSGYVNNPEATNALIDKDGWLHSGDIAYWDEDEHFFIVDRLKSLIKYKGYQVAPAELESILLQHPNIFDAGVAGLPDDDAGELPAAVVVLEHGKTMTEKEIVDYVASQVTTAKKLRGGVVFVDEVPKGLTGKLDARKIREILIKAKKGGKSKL
NCGC Assay Protocol Summary: Reagents: 50mM Tris acetate, pH 7.5; 10mM Mg acetate; 10uM D-luciferin (Sigma #L9504); 10uM ATP; 0.01% Tween-20; 0.05% BSA; 10nM P. pyralis luciferase (Sigma #L9506) Control compounds used were two known firefly luciferase inhibitors (compounds (2) and (5) in Auld et al., 2010), and DMSO. […]
On the technique in general: In qHTS, concentration-response curves come from the screen itself.
For the molecule `Cc1nn(-c2ccccc2)c(C)c1/C=N/NC(=O)CSc1nc2ccccc2c(=O)n1-c1ccccc1`, the “activity change, negative = inhibition” value is 0.0642%. In the case of `CC(C)c1ccc(C2C(C(=O)c3ccco3)=C(O)C(=O)N2CC2CCCO2)cc1` (centres undefined), the “activity change, negative = inhibition” value was -1.69%. `COc1ccc([C@H]2CC(=O)C=C(c3ccc(CO)cc3)C2)cc1`: the “activity change, negative = inhibition” value was -1.03%. Take `CC(=O)C[C@@H](O)CC(=O)[C@H]1OC(=O)CCCCCCc2ccccc21`: the “activity change, negative = inhibition” value was 0.211%. For `O=C(CNCCC1=CCCCC1)Nc1ccccc1N1CCCCCC1`, the “activity change, negative = inhibition” value was -1.89%. For `Cc1ccc2c(c1)-c1c(cnn1CC(=O)Nc1ccccc1C#N)CO2`, the “activity change, negative = inhibition” value was -1.26%. Regarding `Cc1csc(NC(=O)C2CCN(S(=O)(=O)c3ccccc3)CC2)n1`, the “activity change, negative = inhibition” value is -1.2%. Turning to `O=C(Nc1cc(C(F)(F)F)ccc1Cl)c1cc2nc(-c3ccc4c(c3)OCO4)cc(C(F)(F)F)n2n1`, the “activity change, negative = inhibition” value was 4.73%.

On to `CCC(C(=O)Nc1ccc2c(c1)OCCO2)c1ccccc1` (centres undefined), for which the “activity change, negative = inhibition” value is -16.1%. As to `Cc1nn(CC(=O)Nc2ccc3c(c2)OCO3)c(C)c1[N+](=O)[O-]`, the “activity change, negative = inhibition” value is 6.2%.

For the molecule `Nc1cccc(-c2cc(-c3ccccc3)nc(-c3cccc(N)c3)n2)c1`, the “activity change, negative = inhibition” value is 1.65%.

As for `CCOC(=O)N/N=C/c1cccnc1`, the “activity change, negative = inhibition” value was 6.17%. Regarding `Cc1ccc(-n2ncc3c(NCCCn4ccnc4)ncnc32)cc1Cl`, the Potency is 12 µM (active).

As for `C/C(=N/Nc1nc(-c2ccccc2)c(CC(=O)O)s1)c1ccccc1`, the Potency is 5.36 µM (active). As to `CC1(C)O[C@@H]2[C@H](O1)[C@@H](COS(=O)(=O)O)O[C@H]2n1ccc(=O)[nH]c1=O`, the “activity change, negative = inhibition” value is 3.4%. As for `Cc1ccc(Cl)cc1N1CCN(C(=O)c2cnc3c(-c4ccc(F)cc4)c(C)nn3c2C)CC1`, the “activity change, negative = inhibition” value was 0.594%.

Consider `COc1ccc(NC(=O)Nc2ccc3nsnc3c2)cc1`, for which the Potency is 6.75 µM (active). Take `Cc1ccc(C(=O)Cn2cccn2)cc1`: the “activity change, negative = inhibition” value is 2.73%. `COc1ccc(/C(N)=N/OC(=O)Cc2ccccc2)cc1`: the Potency is 19 µM (active). As for `O=C(CCNS(=O)(=O)c1ccc(Br)cc1)NCC1CCCO1` (centres undefined), the “activity change, negative = inhibition” value is 3.61%. On to `Cn1c(=O)n(Cc2ccco2)c(=N)c2c3c(sc21)CCCC3`, for which the “activity change, negative = inhibition” value was -1.02%. For the molecule `CCCCCn1c(CCNC(=O)c2ccc(F)cc2)nc2ccccc21`, the “activity change, negative = inhibition” value was -3.86%. Same read-out and setting: next, `Cc1cccc(NC(=O)CN2CCN(CC(=O)NCC3(N4CCCCC4)CCCCC3)CC2)c1C`: 6.22%. Take `COc1ccc([C@H]2CC(=O)C=C(c3ccc(OC(F)(F)F)cc3)C2)cc1OC`: the “activity change, negative = inhibition” value is -0.992%.

For `CCOC(=O)c1cc(-c2ccc(OC)c(S(=O)(=O)Nc3ccc(OC)cc3OC)c2)on1`, the “activity change, negative = inhibition” value was -6.63%. Turning to `CN(C)c1nc(Nc2ccc(Cl)c(Cl)c2)nc(N(C)C)n1`, the “activity change, negative = inhibition” value was 0.513%.

Consider `CCC(=O)N1CCc2cc(CNC(=O)Nc3ccccc3Cl)ccc21`, for which the “activity change, negative = inhibition” value was -15.3%. In the case of `Cc1cc(Br)ccc1NC(=S)NC1CCCC1`, the “activity change, negative = inhibition” value is -16.2%. Consider `CCOC(=O)c1[nH]c(C)c(CCC(=O)NCc2ccccc2C)c1C`, for which the “activity change, negative = inhibition” value is -6.99%.

Take `O=C(CCc1nc(-c2ccccc2)no1)Nc1cccc(C(=O)NC2CC2)c1`: the “activity change, negative = inhibition” value was 0.236%.

`Cc1sc2ncnc(N3CCC(C(=O)Nc4nc5ccc(Cl)cc5s4)CC3)c2c1C`: the Potency is 15.1 µM (active). `Cc1ccc(N(CC(=O)NCc2ccc(Cl)cc2)S(=O)(=O)N(C)C)cc1`: the “activity change, negative = inhibition” value is -13.2%.

`O=C(/C=C/c1ccco1)NC(=S)N1CCCCC1`: the “activity change, negative = inhibition” value is -16.9%. Regarding `CC(C)n1c(=O)[nH]c2cc(C(=O)Nc3ccccc3)ccc21`, the “activity change, negative = inhibition” value is -1.1%.

Regarding `O=C(N/N=C\c1ccc(Br)cc1)c1ccc(Cn2cccn2)o1`, the Potency was 12 µM (active). As to `O=[N+]([O-])/C=C/c1ccc2c(ccn2Cc2ccccc2)c1`, the Potency is 13.5 µM (active).

With `O=C(Nc1cccnc1)c1cc([N+](=O)[O-])ccc1Cl`, the “activity change, negative = inhibition” value is -0.936%. On to `CC(C)C(C)NC(=O)COc1ncnc2ccccc12` (centres undefined), for which the “activity change, negative = inhibition” value was 4.9%. As for `Cc1cc(C)nc(SCC(=O)c2ccc(Cl)cc2)n1`, the “activity change, negative = inhibition” value is 1.59%. As for `CC(CO)N1CCS(=O)(=O)CC1` (centres undefined), the “activity change, negative = inhibition” value is 5.19%. For the molecule `O=c1oc2ccc(C#CC3(O)CCCCC3)cc2cc1-n1cc(-c2ccsc2)nn1`, the “activity change, negative = inhibition” value is -1.06%.

`CCc1ccc(NC2Nc3cc(C)nn3S2)cc1` (centres undefined): the Potency was 4.78 µM (active). For `CCOc1ccc(N/C=C/C(=O)c2ccccc2)cc1`, the Potency is 0.269 µM (active).

As to `Cc1ccccc1NC(=O)Cc1nc(COC(=O)c2ccc(C(F)(F)F)cc2)cs1`, the “activity change, negative = inhibition” value is 3.93%. With `COc1ccc(S(=O)(=O)NCC(=O)NCc2cc(=O)n(C)c(=O)n2C)cc1F`, the “activity change, negative = inhibition” value is 4.13%.

With `Cc1ccccc1CCNC(=O)C1CCN(c2nc3ccccc3nc2C(F)(F)F)CC1`, the “activity change, negative = inhibition” value is -6.81%. On to `CC(=O)c1ccc(-c2nnc(CCC(=O)N(C)Cc3cnc4ccccn34)o2)s1`, for which the “activity change, negative = inhibition” value was -0.52%. For the molecule `Cc1ccc(S(=O)(=O)N(Cc2nc(-c3ccc(Cl)cc3)no2)C2CCCCC2)cc1`, the “activity change, negative = inhibition” value is 1.23%. With `CCCc1nc2c(c(=O)c3ccccc3n2C)c(=O)n1-c1cc(C)cc(C)c1`, the Potency is 15.1 µM (active). In the case of `CCC1=Nc2cc(C(=O)NCCCOC(C)C)ccc2Sc2ccc(C)cc21`, the “activity change, negative = inhibition” value is -18%.

For `CCOC(=O)CCCN1CC(O)=C(c2nc3ccccc3s2)C1=N`, the “activity change, negative = inhibition” value was 1.19%. Consider `CN(C(=O)Cn1nnc(-c2ccc(F)cc2)n1)C1CCS(=O)(=O)C1` (centres undefined), for which the “activity change, negative = inhibition” value was 3.37%. On the same count and under the same terms, next, `COc1cccc(N2CCN(S(=O)(=O)c3ccc4c(c3)CCCN4C(C)=O)CC2)c1`: -5.49%. As to `COc1cc(OC)cc(C(=O)Nc2cc3nn(-c4ccccc4)nc3cc2Cl)c1`, the Potency was 5.36 µM (active). Turning to `Cc1ccccc1NC(=O)Cn1c(=O)n(CCCCC(=O)NCc2ccccc2Cl)c(=O)c2ccccc21`, the “activity change, negative = inhibition” value is -4.82%.

Regarding `CCCc1nnc(NC(=O)CCC(=O)NC2CC2)s1`, the “activity change, negative = inhibition” value was 0.134%. Still for that read-out and setting: under `CCn1cc(C(=O)N2CCN(c3cc(Cl)ccc3C)CC2)c(=O)c2cc(S(=O)(=O)N3CCCC3)ccc21` stands -11.8%. The same measure, in the same setting: under `O=C(Cn1ccc(=O)[nH]c1=O)Nc1ccc(C(=O)O)c(O)c1` stands -4.38%. On to `CC(=O)NCC(=O)N(Cc1ccco1)C1(C(=O)NC2CCCC2)CCCCC1`, for which the “activity change, negative = inhibition” value is -1.26%.

Take `CCC(=O)Nc1ccc2c(c1)nc(CCN1CCN(c3ccccn3)CC1)n2C`: the “activity change, negative = inhibition” value was 0.231%.

As to `CC(=O)N1CCCc2ccc(NS(=O)(=O)c3ccc(F)cc3F)cc21`, the “activity change, negative = inhibition” value was -3.32%. Still for that read-out and setting: under `Cc1nc2ccccc2c(=O)n1-c1ccc(NS(=O)(=O)c2ccc(F)cc2F)cc1` stands 1.87%.

For the molecule `CC1CC(C)CN(C(=O)COC(=O)c2ccc3ncsc3c2)C1` (centres undefined), the “activity change, negative = inhibition” value is -5.66%. Consider `Cc1ccc2nc(Nc3ccccc3O)nc(-c3ccccc3)c2c1`, for which the “activity change, negative = inhibition” value is 5.48%. As for `Cn1c(C(=O)Nc2cccc(C(F)(F)F)c2)cc2c(=O)n3ccccc3nc21`, the “activity change, negative = inhibition” value was -8.11%. For the molecule `CCOc1ccc(/C(O)=C2\C(=O)C(=O)N(c3ccc(OC)cc3)C2c2ccccc2[N+](=O)[O-])cc1` (centres undefined), the Potency is 8.49 µM (active). As for `CCOC(=O)C(Cc1ccccc1)NC(=O)CCc1c(C)nc2c(c(C)nn2-c2ccc(C)c(C)c2)c1C` (centres undefined), the “activity change, negative = inhibition” value was -1.42%. Regarding `O=C(NC1CC(=O)N(c2ccc(Cl)cc2)C1)C1CCCC1` (centres undefined), the “activity change, negative = inhibition” value was -5.39%. Regarding `N#Cc1ccc(CSc2nnc3ccccn23)cc1`, the “activity change, negative = inhibition” value was -0.254%.
